In PubChem BioAssay (Tox21):
“And” between values parts separate entries of the source, which are not always exact repeats. Identical values can stand only once. Inconclusive results are not listed. Entries that show only a call come without a potency. A structure can be active in one record and inactive in another. The source made the active and inactive calls. The call rests on the fitted dose curve; in most records, active means well fitted curve in the direction sought with a large enough effect in the repeat runs; inconclusive means weak or mixed curves; inactive means no such curve, though single readings can be large; an effect the other way counts as inactive or inconclusive. Starred links: 1 amine or outer side, 2 acyl side, 3 side chain; linkers in the order of their positions; H or OH if unused. Positions of bridges follow the written chain, without caps; N, C: chain ends. Non-standard residues stand in square brackets, D forms with d. Residues, ends and D or L forms follow the SMILES beside them. Chains are numbered I, II in the order given. Actinocin(9to1) = Cc1c2oc3c(C)ccc(C(=O)[*:1])c3nc-2c(C(=O)[*:2])c(N)c1=O; NMeV = CN[C@H](C(=O)O)C(C)C; Sar = CNCC(=O)O

Key:
[1] = A CellTox Green Cytotoxicity Assay to monitor cytotoxicity in HEK293 cells - 40 hour (AID 1224871); settings: CellTox Green fluorescence; series mostly up to 76.8 µM; further: nearly all actives have a fitted effect of over 45% in size; further: potency means the concentration at half of the fitted maximal effect
How it was run: (§1)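 Cytotoxicity was tracked continuously in HEK293 cells by a DNA-binding dye excluded from viable cells. Compounds were transferred in DMSO 5 h after seeding; fluorescence was recorded at intervals up to 40 h.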

[2] = qHTS RealTime-Glo MT Cell Viability Assay in HEK293 cells - 16 hour (AID 1224872); settings: RealTime-Glo luminescence; series mostly up to 76.8 µM; further: nearly all actives have a fitted effect of over 50% in size; further: potency means the concentration at half of the fitted maximal effect
How it was run: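 Quantitative high-throughput screen of the Tox21 10K library in HEK293: cells and RealTime-Glo reagents plated together, compound added at 5 h, luminescence monitored through 40 h at 37 C.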

[3] = qHTS RealTime-Glo MT Cell Viability Assay in HepG2 cells - 8 hour (AID 1224873); settings: RealTime-Glo luminescence; series mostly up to 76.8 µM; further: nearly all actives have a fitted effect of over 55% in size; further: potency means the concentration at half of the fitted maximal effect
How it was run: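 HepG2 cells mixed with RealTime-Glo MT reagents (NanoLuc plus cell-permeant prosubstrate) were seeded at 600 cells/well, incubated 5 h at 37 C/5% CO2, then pinned with compounds in DMSO; nonlytic luminescence tracked viability during 40 h treatment.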

[4] = A CellTox Green Cytotoxicity Assay to monitor cytotoxicity in HEK293 cells - 24 hour (AID 1224875); settings: CellTox Green fluorescence; series mostly up to 76.8 µM; further: nearly all actives have a fitted effect of over 45% in size; further: potency means the concentration at half of the fitted maximal effect
How it was run: as §1

[5] = A CellTox Green Cytotoxicity Assay to monitor cytotoxicity in HepG2 cells - 16 hour (AID 1224876); settings: CellTox Green fluorescence; series mostly up to 76.8 µM; further: nearly all actives have a fitted effect of over 45% in size; further: potency means the concentration at half of the fitted maximal effect
How it was run: (§2)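 Real-time, homogeneous cytotoxicity readout: dead-cell DNA staining by CellTox Green in HepG2 monolayers, fluorescence measured at timed intervals up to 40 h of continuous compound exposure.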

[6] = qHTS RealTime-Glo MT Cell Viability Assay in HepG2 cells - 32 hour (AID 1224877); settings: RealTime-Glo luminescence; series mostly up to 76.8 µM; further: nearly all actives have a fitted effect of over 55% in size; further: potency means the concentration at half of the fitted maximal effect
How it was run: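 Compound treatment began 5 h after plating HepG2 cells (600/well) with NanoLuc luciferase and prosubstrate. Plates stayed at 37 C for 40 h; luminescence was captured at six time points, 0 h through 40 h.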

[7] = A CellTox Green Cytotoxicity Assay to monitor cytotoxicity in HepG2 cells - 24 hour (AID 1224878); settings: CellTox Green fluorescence; series mostly up to 76.8 µM; further: nearly all actives have a fitted effect of over 45% in size; further: potency means the concentration at half of the fitted maximal effect
How it was run: as §2

[8] = A CellTox Green Cytotoxicity Assay to monitor cytotoxicity in HepG2 cells - 40 hour (AID 1224879); settings: CellTox Green fluorescence; series mostly up to 76.8 µM; further: nearly all actives have a fitted effect of over 40% in size; further: potency means the concentration at half of the fitted maximal effect
How it was run: as §2

[9] = qHTS RealTime-Glo MT Cell Viability Assay in HEK293 cells - 0 hour (AID 1224880); settings: RealTime-Glo luminescence; series mostly up to 76.8 µM
How it was run: (§3)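 Nonlytic bioluminescent viability monitoring. HEK293 at 600 cells/well with reagent; 5 h settle; compound transfer by pintool; plates held at 37 C and read at set time points.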

[10] = qHTS RealTime-Glo MT Cell Viability Assay in HEK293 cells - 40 hour (AID 1224874); settings: RealTime-Glo luminescence; max response: stronger effect = lower value; further: nearly all actives have a fitted effect of over 50% in size; further: potency means the concentration at half of the fitted maximal effect
How it was run: as §3

SMILES | Potency [1] | Potency [2] | Potency [3] | Potency [4] | Potency [5] | Potency [6] | Potency [7] | Potency [8] | Potency [9] | Potency [10] | max response [10]
O | inactive | inactive | inactive | inactive | inactive | inactive | inactive | inactive | inactive |  | 
CCC(C)(C)C(=O)O[C@H]1C[C@@H](C)C=C2C=C[C@H](C)[C@H](CC[C@@H]3C[C@@H](O)CC(=O)O3)[C@H]21 | inactive |  |  | inactive | inactive and 21.3 µM (active) |  |  | 24.5 µM (active) and 9.52 µM (active) |  |  | 
N[C@@H]1CONC1=O | inactive | inactive | inactive | inactive |  | inactive |  |  |  |  | 
Cc1occc(=O)c1OC(=O)C(C)C | inactive | inactive | inactive | inactive | inactive | inactive | inactive | inactive | inactive |  | 
CN(C)c1ccc2nc3ccc(=[N+](C)C)cc-3sc2c1 |  | 2.97 µM (active) and 3.09 µM (active) and 2.68 µM (active) | 9.39 µM (active) and 19.5 µM (active) and 19 µM (active) | inactive | inactive | 21 µM (active) and 12.3 µM (active) and 19 µM (active) | inactive | inactive |  | 1.67 µM (active) and 1.55 µM (active) and 2.68 µM (active) | 
CCCCCCC(O)CCCCCCCCCCC(=O)O (centres undefined) | inactive | inactive | inactive | inactive | inactive | inactive | inactive | inactive | inactive |  | 
CCC(C)(Oc1ccc(C2(c3ccc(OC(C)(CC)C(=O)O)cc3)CCCCC2)cc1)C(=O)O (centres undefined) | inactive | inactive | inactive | inactive | inactive | inactive | inactive | inactive | inactive |  | 
O=C1OC2(c3ccc(O)cc3Oc3cc(O)ccc32)c2ccccc21 | 692 nM (active) and 1.2 µM (active) | inactive |  | 692 nM (active) and 1.07 µM (active) | 616 nM (active) and 301 nM (active) | inactive | 616 nM (active) and 301 nM (active) | 616 nM (active) and 301 nM (active) | inactive |  | 12.3% (inactive) and -17.2% (inactive)
O=C(O[C@@H]1Cc2c(O)cc(O)cc2O[C@@H]1c1cc(O)c(O)c(O)c1)c1cc(O)c(O)c(O)c1 | inactive | 11.9 µM (active) | inactive | inactive | inactive |  | inactive | inactive | inactive |  | 
CC(C)(C)c1cc(C(C)(C)C)c(O)c(C(C)(C)C)c1 | 54.9 µM (active) and 34.7 µM (active) | inactive | inactive | 54.9 µM (active) and 38.9 µM (active) |  | inactive | 54.9 µM (active) | 49 µM (active) | inactive |  | 
Cc1ccc(S(=O)(=O)Oc2ccc(N=Nc3ccc(-c4ccc(N=Nc5c(O)ccc6cc(S(=O)(=O)O)cc(S(=O)(=O)O)c56)c(C)c4)cc3C)cc2)cc1 | inactive | inactive |  | inactive | inactive |  | inactive | inactive |  |  | -0.0985% (inactive)
C=C(C)C1CC=C(C)C(OC(C)=O)C1 (centres undefined) | inactive | inactive | inactive | inactive | inactive | inactive | inactive | inactive | inactive |  | 
NC(N)=NC(=O)Cc1c(Cl)cccc1Cl |  | inactive | inactive | inactive | inactive | inactive | inactive | inactive |  |  | -13.5% (inactive)
BrC1CCC(Br)C(Br)CCC(Br)C(Br)CCC1Br (centres undefined) | inactive | inactive |  | inactive | inactive |  | inactive | inactive |  |  | -14.3% (inactive)
O=C(O)CP(=O)(O)O | inactive | inactive | inactive | inactive | inactive | inactive | inactive | inactive | inactive |  | 
COC(=O)[C@H]1[C@H]2C[C@@H]3c4[nH]c5cc(OC)ccc5c4CCN3C[C@H]2C[C@@H](OC(=O)c2cc(OC)c(OC)c(OC)c2)[C@@H]1OC | inactive | 4.89 µM (active) and 5.65 µM (active) and 4.77 µM (active) |  | inactive | inactive |  | inactive | 43.6 µM (active) and 40 µM (active) and 23.9 µM (active) |  |  | 
O=C1CC2(CCCC2)CC(=O)N1CCCCN1CCN(c2ncccn2)CC1 | inactive | 43.6 µM (active) and inactive | inactive | inactive | inactive | inactive | inactive | 38.9 µM (active) and inactive | inactive |  | 
CCCCC(CC)COC(=O)CC(C(=O)OCC(CC)CCCC)S(=O)(=O)O (centres undefined) | 24.5 µM (active) |  | inactive | 21.9 µM (active) | 33.4 µM (active) and 38.9 µM (active) | inactive | 42 µM (active) and 38.9 µM (active) | 42 µM (active) and 43.6 µM (active) | inactive |  | 
CCC[C@H](N[C@@H](C)C(=O)N1[C@H](C(=O)O)C[C@@H]2CCCC[C@@H]21)C(=O)OCC | inactive | inactive | inactive | inactive | inactive | inactive | inactive | inactive | inactive |  | 
Nc1ccc(O)cc1 | 25.5 µM (active) and inactive | 40.4 µM (active) and inactive | 50.9 µM (active) and inactive | inactive | inactive | inactive | inactive | inactive | inactive |  | 
COC(=O)/C=C/c1ccccc1 |  | inactive | inactive |  | inactive | inactive | inactive | inactive | inactive |  | -2.16% (inactive)
Cc1c2oc3c(C)ccc(C(=O)N[C@@H]4C(=O)N[C@H](C(C)C)C(=O)N5CCC[C@H]5C(=O)N(C)CC(=O)N(C)[C@@H](C(C)C)C(=O)O[C@@H]4C)c3nc-2c(C(=O)N[C@@H]2C(=O)N[C@H](C(C)C)C(=O)N3CCC[C@H]3C(=O)N(C)CC(=O)N(C)[C@@H](C(C)C)C(=O)O[C@@H]2C)c(N)c1=O (I: T[dV]P[Sar][NMeV] / II: T[dV]P[Sar][NMeV]; ester I:1-I:C, II:1-II:C; linker I:N-II:N via Actinocin(9to1)) |  | 33.7 nM (active) and 120 nM (active) | 9.5 µM (active) and 10.7 µM (active) | inactive | inactive |  | inactive |  | inactive |  | 
CC(C)(c1ccccc1)c1ccc(Nc2ccc(C(C)(C)c3ccccc3)cc2)cc1 |  | inactive |  | inactive | inactive | inactive | inactive | inactive | inactive |  | -27.1% (inactive) and -13.6% (inactive)
Clc1ccc2c(c1)C(N1CCNCC1)=Nc1ccccc1O2 |  |  | inactive |  | 54.9 µM (active) | 54.9 µM (active) | 54.9 µM (active) and 26.8 µM (active) | 49 µM (active) and 26.8 µM (active) | inactive | 43.6 µM (active) and 23.9 µM (active) | 
Oc1c(Cl)cc(Cl)cc1Sc1cc(Cl)cc(Cl)c1O |  | inactive | inactive |  | 44.4 µM (active) and 43.6 µM (active) and inactive | inactive | 39.5 µM (active) and 43.6 µM (active) and inactive |  | inactive | 17.4 µM (active) and 22.2 µM (active) and 13.8 µM (active) | 
C#CC(C)(CC)OC(=O)c1ccccc1C(=O)O (centres undefined) |  | inactive | inactive | inactive | inactive | inactive | inactive | inactive | inactive |  | 
CC[C@@H](N)CO |  | inactive | inactive | inactive | inactive | inactive | inactive | inactive | inactive |  | 
